Screening results: PubChem, National Center for Advancing Translational Sciences (NCATS)
An excerpt weighted towards active compounds, which were near 0.97% of everything screened.
CCT modulator: High-Throughput Screening for Modulators of Cytosolic Chaperonin Activity. purified chaperonin ATPase assay, HTRF ADP detection, 30 min. activity change, % (no concentration beside the values), hits read low. actives 0.3% (n = 360,000); in the data active = activity change below about -30%; also: % is scaled to controls: 0 for no effect and ±100 for the full control effect
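Enzyme 40 or 20 nM (batch-dependent) in Tris pH 7.4/KCl/MgCl2/DTT; cpd 76 uM single point; ATP 10 uM; 30 min 37 °C; Transcreener ADP HTRF detection, 30 min RT; ratio 665/615.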
pAkt inh: HTS Assay for Inhibitors of Akt Phophorylation: Primary Screen. Neuro2A IGF-stimulated pAkt S473 HTRF, 20 min; stronger effect = lower value. activity change, % for hits at 50 µM. actives 0.32% (n = 360,000). AID 651550, 2012; in the data active = activity change below about -80%; inconclusive = mostly about -51% to -80%; also: % is scaled to controls: 0 for no effect and ±100 for the full control effect
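Single-point screen (50 µM final compound) in Neuro2A cells stimulated 20 min with 6 nM IGF at 37 deg C. After lysis, Ser473-phosphorylated Akt read by HTRF (ex 330 nm, em 615/665 nm) as the 665/615 ratio.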
uPA generation: qHTS for Inhibitors of Cell Surface uPA Generation | Potency, µM (titrated, usually from 38.3 µM), without a hit: top-dose activity change, negative = inhibition, hits mostly inhibitors | cell surface uPA generation assay, qHTS | actives 0.31% (n = 330,000) | AID 540303, 2011; active = well fitted inhibition curve with a large enough effect; inconclusive = small, poorly fitted or top-dose-only effect; inactive = no such curve, though single readings can be large or run the other way; tested in mouse RAW 264.7 cells; also: potency is read from the fitted curve at half-maximal effect; % is scaled to controls: 0 for no effect and ±100 for the full control effect; nearly all actives have a fitted effect of over 55% in size
MmCpn inh: Inhibitors of TCP-1 ring complex (TRiC) of Methanococcus maripaludis (MmCpn): qHTS; Chaperonin Mm-Cpn (Methanococcus maripaludis); purified Mm-Cpn ATPase, ADP Transcreener TR-FRET; Potency, µM (highest dose often 76.9 µM), inactives show top-dose activity, negative = inhibition, usual class: inhibitors; actives 0.031% (n = 330,000); AID 504842, 2011; also: potency is read from the fitted curve at half-maximal effect; % is scaled to controls: 0 for no effect and ±100 for the full control effect; nearly all actives have a fitted effect of over 80% in size
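25 nM Mm-CPN + cpd, 10 min 37°C; + 10 uM ATP, 30 min 37°C; buffer 30 mM Tris pH 7.4, 100 mM KCl, 5 mM MgCl2, 1 mM DTT; Transcreener ADP HTRF detection 30 min RT.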
Epigenetic derep: Quantitative High-Throughput Screen for Regulators of Epigenetic Control; murine LDR cells, GFP reporter derepression, 30 h; Potency, µM (series often up to 53.9 µM), without a hit: at the highest dose GFP activation, most hits filed as activators; actives 0.2% (n = 280,000); also: potency is read from the fitted curve at half-maximal effect; % of control where 0% means no effect; nearly all actives have a fitted effect of over 60% in size
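Readout is the number of GFP-expressing murine LDR cells, counted by cytometry following washing. Cells were treated with compound for 30 h at 37 C; the stably integrated CMV-GFP locus is normally silent.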
MBNL1-CUG inh: qHTS Assay for Inhibitors of MBNL1-poly(CUG) RNA binding | TR-FRET MBNL1-His/biotin-(CUG)12 binding, 665/545 ratio | Potency, µM (top dose mostly 57.5 µM), without a hit: top-dose activity change, negative = inhibition, usual class: inhibitors | actives 0.036% (n = 280,000) | AID 2675, 2010; active = well fitted inhibition curve with a large enough effect in the signal ratio, with a control signal flat, not every such curve was filed as active; inconclusive = small, poorly fitted or top-dose-only effect, or effect the other way, or a change in a side signal; inactive = no such curve, though single readings can be large or run the other way; the % refers to the signal ratio; also: potency is read from the fitted curve at half-maximal effect; % is scaled to controls: 0 for no effect and ±100 for the full control effect
Target sequence (Q9NR56 whole entry, looked up): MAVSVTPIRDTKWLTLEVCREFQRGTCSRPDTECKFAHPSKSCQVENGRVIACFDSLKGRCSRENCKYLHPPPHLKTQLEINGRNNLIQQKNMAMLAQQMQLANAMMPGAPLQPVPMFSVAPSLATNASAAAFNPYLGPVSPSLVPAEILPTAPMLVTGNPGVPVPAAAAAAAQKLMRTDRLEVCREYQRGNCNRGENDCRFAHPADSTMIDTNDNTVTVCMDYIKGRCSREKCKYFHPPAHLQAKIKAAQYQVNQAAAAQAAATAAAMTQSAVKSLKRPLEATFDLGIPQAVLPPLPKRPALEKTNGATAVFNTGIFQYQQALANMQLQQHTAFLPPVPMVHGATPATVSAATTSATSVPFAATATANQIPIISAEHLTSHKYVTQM
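TR-FRET readout: Ex 340 nm, 665/545 nm emission ratio, normalized to buffer-only (basal) and MBNL1-(CUG)12 controls. Complex of MBNL1-His with Biotin-(CUG)12, compounds 92 nM–58 uM, incubated 60 min at room temperature.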
Active calls of the source: *. Unless noted, calls follow the shape of the dose curve; as a rule, active = well fitted curve in the direction sought with a large enough effect; inconclusive = small, poorly fitted or top-dose-only effect, or another doubt; inactive = no such curve, though single readings can be large; an effect the other way counts as inactive or inconclusive.

Screening CCOc1cc(-c2nnc(SCC(=O)Nc3ccc(F)c(F)c3)nc2-c2ccc(OC)c(OCC)c2)ccc1OC returned Epigenetic derep 15.8µM*.
For CCOC(=O)c1cc(CC)sc1NC(=O)c1ccc2c(c1)OCCO2 the results were CCT modulator 2.8, pAkt inh -113.2%*, uPA generation 3.0%, MmCpn inh -19.2%, Epigenetic derep -1.0% and MBNL1-CUG inh 1.7%.
`c1ccc(-c2cnc(-c3ccccn3)nn2)cc1` gave CCT modulator 1.2, pAkt inh inactive and uPA generation 6.31µM*.
Screening COc1ccc(-n2nc3c(c2NC(=O)COc2ccccc2F)CS(=O)(=O)C3)cc1 returned CCT modulator -32.2*, pAkt inh inactive, uPA generation -8.6%, MmCpn inh 1.2% and MBNL1-CUG inh -2.9%.
Screening CC(C)(C)c1cc(C(=O)N2CCc3ccccc32)ccn1 returned CCT modulator 0.8, pAkt inh inactive, MmCpn inh -2.5%, Epigenetic derep -5.3% and MBNL1-CUG inh -5.4%.
For CC1(C)CC2CC(C)(CN2S(=O)(=O)c2cccc(C(=O)OCC(N)=O)c2)C1 (stereo not given) the results were CCT modulator -1.3, pAkt inh inactive, uPA generation -0.5% and MmCpn inh 0.0%.
For O=C(Cc1ccccc1)NN1C(=O)/C(=C/c2ccc(C(=O)O)cc2)SC1=S the results were CCT modulator -35.1*, pAkt inh inactive, uPA generation 0.2%, MmCpn inh 2.5%, Epigenetic derep -0.5% and MBNL1-CUG inh inconclusive.
For C(=N\Nc1nc(-c2cccnc2)nc2ccccc12)/c1ccccc1 the results were CCT modulator -1.5, pAkt inh inactive, uPA generation -7.9%, MmCpn inh -1.8%, Epigenetic derep 0.1% and MBNL1-CUG inh 7.3%.
Cn1cccc1/C=C1\CC(C(C)(C)C)C/C(=C\c2cccn2C)C1=O (stereo not given) was read as CCT modulator -0.4, pAkt inh inactive, uPA generation 3.3%, MmCpn inh 0.1%, Epigenetic derep 2.82µM* and MBNL1-CUG inh -5.6%.
`CN1/C(=C\C=C(C#N)C#N)C(C)(C)c2ccccc21` gave CCT modulator -3.9, pAkt inh inactive, uPA generation -4.3%, MmCpn inh 0.6%, Epigenetic derep 25.1µM* and MBNL1-CUG inh -2.9%.
CCOc1cc(N2CCOCC2)c(OCC)cc1NC(=O)CN1C(=O)NC2(CCCCC2)C1=O was read as CCT modulator -0.5, pAkt inh inactive, uPA generation -3.4% and MmCpn inh 0.8%.
Screening CCCC(=O)Nc1ccc2c(c1)C(=O)NC2=O returned CCT modulator -1.1, pAkt inh inactive, uPA generation 2.9%, MmCpn inh -1.1%, Epigenetic derep 0.8% and MBNL1-CUG inh inconclusive.
COc1ccc(OC)c(/C=C2\NC(=O)NC2=O)c1 was read as CCT modulator 0.0, pAkt inh inactive, uPA generation 13.2%, MmCpn inh -3.3% and MBNL1-CUG inh inconclusive.
`CCCOc1ccc(C2c3c(-c4ccccc4O)n[nH]c3C(=O)N2Cc2ccncc2)cc1OCC` (stereo not given) gave Epigenetic derep 8.5%.
Screening COc1ccc(N2CCN(C(=O)Cc3ccc(S(=O)(=O)N4CCOCC4)s3)CC2)cc1 returned CCT modulator 3.2, pAkt inh inactive, uPA generation 0.3%, MmCpn inh -0.8%, Epigenetic derep -1.7% and MBNL1-CUG inh 2.7%.
`O=C(O)C1CSC2(c3ccc4c(c3)OCCO4)CCC(=O)N12` (stereo not given) gave CCT modulator -1.1, pAkt inh -114.8%*, uPA generation 3.7%, MmCpn inh 0.1%, Epigenetic derep 4.0% and MBNL1-CUG inh 1.5%.
Screening CC(C)N1CCC1(C)C(=O)Nc1ccc2cn[nH]c2c1 (stereo not given) returned CCT modulator 1.1 and pAkt inh inactive.
`Cc1noc(C)c1COC(=O)C1CCN(S(=O)(=O)c2c(Cl)cccc2Cl)CC1` gave CCT modulator -1.9, pAkt inh inactive, uPA generation -4.2% and MmCpn inh 3.2%.
Screening Cc1cccc(-n2ncc3c(NC4CCCCC4)ncnc32)c1 returned CCT modulator 0.1, pAkt inh inactive, uPA generation 11.2µM*, MmCpn inh inconclusive, Epigenetic derep 1.0% and MBNL1-CUG inh -3.9%.
Screening O=C(Nc1c(C(=O)Nc2cccc(F)c2)oc2ccccc12)c1ccc2c(c1)OCO2 returned CCT modulator -0.9, pAkt inh -111.5%*, MmCpn inh 0.9%, Epigenetic derep 0.3% and MBNL1-CUG inh inconclusive.
For C[C@@H]1CN[C@H](CCO)/C1=C\c1ccccc1 the results were CCT modulator 2.9, pAkt inh inactive and uPA generation -6.2%.
COC(=O)C1=C(C)N=C2SC(C#N)=C(N)N2C1c1cccc(OC)c1 (stereo not given) was read as CCT modulator 0.0, pAkt inh -114.7%*, uPA generation 4.6%, MmCpn inh -2.0%, Epigenetic derep -1.0% and MBNL1-CUG inh 20.6%.
Screening CCC(C)N(C(=O)COc1ccccc1C(=O)NCc1ccccc1)C1CCS(=O)(=O)C1 (stereo not given) returned CCT modulator 0.5, pAkt inh inactive, uPA generation -1.8%, MmCpn inh -1.6% and MBNL1-CUG inh -1.9%.
Screening N=c1sccn1CC(=O)Nc1cccc2ccccc12 returned CCT modulator -121.9*, pAkt inh inactive, uPA generation 5.5%, MmCpn inh 0.7%, Epigenetic derep -2.4% and MBNL1-CUG inh 7.6%.
For CC(C)(C)c1ccc(-c2nnc(SCC(=O)O)n2N)cc1 the results were CCT modulator 0.0, pAkt inh inactive, uPA generation -5.7%, MmCpn inh -1.0%, Epigenetic derep -0.8% and MBNL1-CUG inh -11.5%.
For Cc1ccc2c(c1)CCCN2C(=O)c1cccs1 the results were CCT modulator -4.9, pAkt inh inactive, uPA generation -3.3%, MmCpn inh 0.5%, Epigenetic derep 1.3% and MBNL1-CUG inh 4.5%.
For COc1ccccc1Nc1cc2cc(Br)ccc2c(=O)[nH]1 the results were CCT modulator -0.6, pAkt inh inactive and uPA generation 3.16µM*.
O=C(/C=C/c1ccc(Br)cc1)NC(=O)c1ccccc1O was read as CCT modulator -1.3, pAkt inh inactive, uPA generation -17.3%, MmCpn inh -0.4%, Epigenetic derep -0.1% and MBNL1-CUG inh 1.7%.
